Molecules are shown by their SMILES. Records with an inconclusive call do not appear. Unmarked numbers belong to inactive results. Active and inactive are the calls of the source. Calls follow the shape of the dose curve; as a rule, active = well fitted curve in the direction sought with a large enough effect in the repeat runs; inconclusive = weak or mixed curves; inactive = no such curve, though single readings can be large; an effect the other way counts as inactive or inconclusive.

Assay [1] concerns the target Nuclear receptor subfamily 1 group I member 2 (Rattus norvegicus) (UniProt Q9R1A7). The assay can be described thus: Rat pregnane X receptor (rPXR) activation by small molecules, qHTS assay (AID 1346983). Also: nearly all actives have a fitted effect of over 20% in size. Also: potency is read from the fitted curve at half-maximal effect. The settings on record: rPXR luciferase reporter cells, One-Glo luminescence, 24 h; max activation: active compounds read high. Put shortly:
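Cell-based rPXR luciferase reporter assay, 2,000 cells per well, rested 5hr at 37 C before compound addition in DMSO, then 24 hr at 37 C. One-Glo reagent was added and luminescence read after 30 min at room temperature.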
On the technique in general: In qHTS, concentration-response curves come from the screen itself.

In assay [2] the target is Nuclear receptor subfamily 1 group I member 2 (Homo sapiens) (UniProt O75469). The assay can be described thus: CYP3A4 induction through human pregnane X receptor (PXR) by small molecules, qHTS assay (AID 1346984). Also: nearly all actives have a fitted effect of over 40% in size. Put shortly: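 Induction measured in HepG2-based DPX-2 cells co-expressing human PXR and a CYP3A4 promoter-driven luciferase. After a 24-hour compound exposure, cells received CYP3A4 luciferin substrate at 3uM final for 3 hours, and light output was then recorded.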

Assay [3] has the same target. The assay can be described thus: Human pregnane X receptor (PXR) activation by small molecules, qHTS assay (AID 1346985). Also: nearly all actives have a fitted effect of over 40% in size. Also: potency is read from the fitted curve at half-maximal effect. In a few lines: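 DPX-2 cells (HepG2 co-transfected with a PXR response element and a CYP3A4-promoter luciferase construct) were seeded at 2,000 per well, rested 5 hr at 37C, then exposed to DMSO-dissolved compounds for 24 hr. Activation was read as luciferase luminescence.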
% is scaled to controls: 0 for no effect and ±100 for the full control effect.

Nuclear receptor subfamily 1 group I member 2 (Rattus norvegicus), sequence (Q9R1A7 whole entry, looked up): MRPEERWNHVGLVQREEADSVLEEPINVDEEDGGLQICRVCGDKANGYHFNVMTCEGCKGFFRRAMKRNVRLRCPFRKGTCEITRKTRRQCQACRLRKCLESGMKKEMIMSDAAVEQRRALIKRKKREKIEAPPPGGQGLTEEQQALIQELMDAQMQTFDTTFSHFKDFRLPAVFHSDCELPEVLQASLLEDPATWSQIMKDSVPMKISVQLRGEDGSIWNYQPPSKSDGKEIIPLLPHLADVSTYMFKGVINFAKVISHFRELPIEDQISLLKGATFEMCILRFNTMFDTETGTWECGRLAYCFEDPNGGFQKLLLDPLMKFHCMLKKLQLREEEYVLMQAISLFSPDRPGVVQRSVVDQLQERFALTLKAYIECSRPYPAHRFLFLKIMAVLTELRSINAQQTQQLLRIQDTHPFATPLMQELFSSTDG

For the compound `CCN(CC)C(=O)[C@]1(c2ccccc2)C[C@@H]1CN`, the max activation in assay [1] is -2.63%. In addition, the Potency entry in assay [2] and in assay [3] was “inactive” each time.
Take `O=P(O)(O)CP(=O)(O)O`: the max activation in assay [1] was -0.378%. Besides, the Potency entry in assay [2] and in assay [3] was “inactive” throughout.
`O=C1c2ccccc2C(=O)C1c1ccc(F)cc1`: the figures for the Potency in assay [1] and in assay [3] were 28.2 µM (active) and 12.6 µM (active), respectively. Besides, the Potency entry in assay [2] was “inactive”.
As to `CC1CCCC(C)N1NC(=O)c1ccc(Cl)c(S(N)(=O)=O)c1` (configuration not stated), the max activation in assay [1] is -4.09%. In addition, the Potency result in assay [2] and in assay [3] was “inactive” in each case.
With `Cc1cc(=O)c(C(=O)N[C@@H](C(=O)N[C@@H]2C(=O)N3C(C(=O)O)=C(CSc4nnnn4C)CS[C@H]23)c2ccc(O)cc2)c[nH]1`, in assay [1], the max activation is -0.22%. Also, the Potency result in assay [2] and in assay [3] was “inactive” in each case.
For the compound `CO[C@H]1C[C@H](O[C@H]2[C@H](C)[C@@H](O[C@@H]3O[C@H](C)C[C@H](N(C)C)[C@H]3O)[C@@H](C)C[C@]3(CO3)C(=O)[C@H](C)[C@@H](O)[C@@H](C)[C@@H](C)OC(=O)[C@@H]2C)O[C@@H](C)[C@@H]1O`, the max activation in assay [1] is 3.2%. The Potency entry in assay [2] and in assay [3] was “inactive” throughout.
In the case of `NCC[C@H](O)C(=O)N[C@@H]1C[C@H](N)[C@@H](O[C@H]2O[C@H](CN)CC[C@H]2N)[C@H](O)[C@H]1O[C@H]1O[C@H](CO)[C@@H](O)[C@H](N)[C@H]1O`, in assay [1], the max activation was -1.85%. Moreover, the Potency entry in assay [2] and in assay [3] was “inactive” throughout.
Regarding `CC(C)(Oc1ccc(C2CCCc3ccccc32)cc1)C(=O)O` (configuration not stated), the max activation in assay [1] is -3.77%. Moreover, the Potency result in assay [2] and in assay [3] was “inactive” throughout.
With `Cc1cc(N)c2ccccc2[n+]1CCCCCCCCCC[n+]1c(C)cc(N)c2ccccc21`, the max activation in assay [1] was -11.7%. Further, the Potency entry in assay [2] and in assay [3] was “inactive” in each case.
Consider `Cc1cc(CC(C)CC(C)(C)C)n(O)c(=O)c1` (configuration not stated) (tested in a mixture with another compound), for which the max activation in assay [1] is -3.3%. For the same compound, the Potency entry in assay [2] was “inactive”. For the same compound, in assay [3], the Potency is 25.1 µM (active).
`C[C@@H]1C(=O)NC2=Nc3cccc(Cl)c3CN21`: in assay [1], the max activation was 3.73%. The Potency entry in assay [2] and in assay [3] was “inactive” throughout.
With `CCOC(=O)[C@H](CCc1ccccc1)N[C@@H](C)C(=O)N1[C@H](C(=O)O)C[C@H]2CCCC[C@@H]21`, the max activation in assay [1] is -1.14%. For the same compound, the Potency entry in assay [2] and in assay [3] was “inactive” throughout.
As for `CC(=O)OCC1=C(C(=O)O)N2C(=O)[C@@H](NC(=O)Cc3ccccc3)[C@H]2SC1`, the max activation in assay [1] was -4.93%. The Potency result in assay [2] and in assay [3] was “inactive” throughout.
Turning to `CO/N=C(\C(=O)N[C@@H]1C(=O)N2C(C(=O)[O-])=C(C[n+]3ccc(N)n3CCO)CS[C@H]12)c1csc(N)n1`, in assay [1], the max activation was -1.9%. Further, the Potency result in assay [2] and in assay [3] was “inactive” throughout.
Turning to `CC(=O)Oc1cc(C(F)(F)F)ccc1C(=O)O`, in assay [1], the max activation is 2.94%. For the same compound, the Potency entry in assay [2] and in assay [3] was “inactive” throughout.
Turning to `CCCOC(=O)c1ccccc1O`, in assay [1], the max activation is -4.53%. In addition, the Potency result in assay [2] and in assay [3] was “inactive” throughout.
For `NC(=O)[C@@H]1CCCN1C(=O)[C@H](Cc1cnc[nH]1)NC(=O)[C@@H]1CCC(=O)N1`, the max activation in assay [1] is -0.96%. Also, the Potency result in assay [2] and in assay [3] was “inactive” throughout.
In the case of `C[Se]CC[C@H](N)C(=O)O`, the max activation in assay [1] is -6.85%. Also, the Potency result in assay [2] and in assay [3] was “inactive” in each case.
For `CC1(C)S[C@@H]2[C@H](NC(=O)[C@@H](NC(=O)N3CCNC3=O)c3ccccc3)C(=O)N2[C@H]1C(=O)O`, the max activation in assay [1] is -1.76%. The Potency result in assay [2] and in assay [3] was “inactive” each time.
Regarding `CCN(CC)C(=O)c1cccnc1`, in assay [1], the max activation is -3.83%. Also, the Potency entry in assay [2] and in assay [3] was “inactive” throughout.
Take `CC(CNC(=O)c1cccnc1)NC(=O)c1cccnc1` (configuration not stated): in assay [1], the max activation is -2.47%. Moreover, the Potency result in assay [2] and in assay [3] was “inactive” throughout.
With `O=C(O)CCCC/C=C(\c1ccccc1)c1cccnc1`, the max activation in assay [1] was -2.2%. Moreover, the Potency result in assay [2] and in assay [3] was “inactive” in each case.
Take `CO/N=C(\C(=O)N[C@@H]1C(=O)N2C(C(=O)O)=C(C[N+]3(C)CCCC3)CS[C@H]12)c1csc(N)n1`: the max activation in assay [1] was -0.506%. Moreover, the Potency result in assay [2] and in assay [3] was “inactive” throughout.
As for `COC(=O)C(CN)c1c[nH]c2ccc(OC)cc12` (configuration not stated), the max activation in assay [1] is -1.11%. The Potency result in assay [2] and in assay [3] was “inactive” in each case.
On to `Cc1cn([C@H]2C[C@H](O)[C@@H](CO)O2)c(=O)[nH]c1=O`, for which the max activation in assay [1] was -1.3%. For the same compound, the Potency entry in assay [2] and in assay [3] was “inactive” each time.
In the case of `N#Cc1c(N(CC(=O)O)CC(=O)O)sc(C(=O)O)c1CC(=O)O`, in assay [1], the max activation is -5.61%. Moreover, the Potency entry in assay [2] and in assay [3] was “inactive” each time.
For the compound `O=C1c2ccccc2CN2C(=O)c3ccccc3CN12`, in assay [1], the max activation is -1.83%. Also, the Potency entry in assay [2] and in assay [3] was “inactive” in each case.
For the compound `CCc1cn([C@H]2C[C@H](O)[C@@H](CO)O2)c(=O)[nH]c1=O`, in assay [1], the max activation is 1.52%. Also, the Potency entry in assay [2] and in assay [3] was “inactive” in each case.
For the compound `CO/N=C(\C(=O)N[C@@H]1C(=O)N2C(C(=O)O)=C(CSc3nc(C)c(CC(=O)O)s3)CS[C@H]12)c1csc(N)n1`, the max activation in assay [1] was -4.17%. Moreover, the Potency result in assay [2] and in assay [3] was “inactive” each time.

These data come from PubChem BioAssay (Tox21).
